Measurements from publication PMC4336329 (PLoS ONE, 2015).
Hit rate of the full screen: of about 310,000 compounds, about 14,000 (4.5%) showed an effect of 50% or more. Effects have a minus sign here. Shown is part of a subset that was picked to be rich in strong results.

Each compound was assayed against human ether-à-go-go-related gene (hERG) potassium channel (human, UniProt Q12809) (assay: primary screen, population patch clamp on CHO cells stably expressing hERG; higher = less effect of the substance).
human ether-à-go-go-related gene (hERG) potassium channel, sequence (Q12809 whole entry, looked up): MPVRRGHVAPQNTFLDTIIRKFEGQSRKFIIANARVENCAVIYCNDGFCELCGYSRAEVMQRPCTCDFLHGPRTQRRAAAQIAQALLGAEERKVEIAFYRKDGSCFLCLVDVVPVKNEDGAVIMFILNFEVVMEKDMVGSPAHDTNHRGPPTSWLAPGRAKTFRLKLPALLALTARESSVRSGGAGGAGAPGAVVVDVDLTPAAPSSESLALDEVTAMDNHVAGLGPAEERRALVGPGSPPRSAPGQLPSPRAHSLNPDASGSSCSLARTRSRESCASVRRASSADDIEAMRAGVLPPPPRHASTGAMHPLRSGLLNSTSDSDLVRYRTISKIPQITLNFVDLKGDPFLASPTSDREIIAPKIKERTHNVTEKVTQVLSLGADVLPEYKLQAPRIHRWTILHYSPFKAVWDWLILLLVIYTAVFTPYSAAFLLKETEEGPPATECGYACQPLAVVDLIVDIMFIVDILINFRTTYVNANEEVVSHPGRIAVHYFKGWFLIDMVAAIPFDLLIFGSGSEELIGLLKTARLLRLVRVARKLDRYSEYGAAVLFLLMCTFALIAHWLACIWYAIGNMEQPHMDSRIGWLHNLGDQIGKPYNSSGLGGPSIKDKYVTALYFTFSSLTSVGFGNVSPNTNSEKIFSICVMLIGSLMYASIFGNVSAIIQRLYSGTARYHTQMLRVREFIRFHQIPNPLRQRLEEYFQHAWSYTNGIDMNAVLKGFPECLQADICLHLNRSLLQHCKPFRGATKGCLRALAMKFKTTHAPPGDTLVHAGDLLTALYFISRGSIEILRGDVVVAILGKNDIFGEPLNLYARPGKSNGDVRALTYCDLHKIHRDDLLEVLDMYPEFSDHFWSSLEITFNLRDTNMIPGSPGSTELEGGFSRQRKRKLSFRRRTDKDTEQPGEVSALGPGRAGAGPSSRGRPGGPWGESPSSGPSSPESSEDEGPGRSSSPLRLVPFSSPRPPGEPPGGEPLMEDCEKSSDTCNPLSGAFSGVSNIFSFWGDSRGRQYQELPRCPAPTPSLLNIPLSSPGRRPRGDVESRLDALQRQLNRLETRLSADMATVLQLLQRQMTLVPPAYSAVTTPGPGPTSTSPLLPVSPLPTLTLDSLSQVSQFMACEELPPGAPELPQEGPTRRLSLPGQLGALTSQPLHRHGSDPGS
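Note: peak tail current of the secondary pulse compared with the same well before compound.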

Compound	hERG current change (%, negative = inhibition) at 10uM [%]
CCCn1cc(CN2CCC(n3nccc3NC(=O)c3ccccc3)CC2)c(C)n1	-11
Cc1cccc(C)c1NC(=S)N(CCN1CCCCCC1)Cc1ccco1	-34.9
CNC(=O)COc1coc(CN2CCN(c3ccc(OC)cc3)CC2)cc1=O	1.11
Cc1cc(C(C)(C)C)oc1C(=O)OCC(=O)NC1CCCCC1	0.649
CC(C)N1CCc2c(sc(NC(=O)C3CCCCC3)c2C(N)=O)C1.Cl	-21.7
Cc1ccc(CNC(=S)NC2CCC(C(C)(C)C)CC2)cc1 (centres unmarked)	10.8
CCOc1ccc(N2CC(C(=O)Nc3ccccc3C(=O)NC3CC3)CC2=O)cc1 (centres unmarked)	-76.7
Cc1ccc(-c2nnc(CSc3nnc(COc4ccccc4)n3-c3ccc(C)cc3)o2)cc1	-7.47
CN(C)c1ccc(C(=S)Nc2ccccc2)cc1	12.5
CCCNC(=O)C(Cc1ccc(OC)cc1)NC(=O)c1ccc(C#N)cc1 (centres unmarked)	-50.7
CC1CCN(S(=O)(=O)c2ccc(Oc3ccc([N+](=O)[O-])cc3)cc2)CC1	-21.7
CCCCCc1cc(=O)oc2c(C(CCN3CCCCC3)c3ccc4c(c3)OCO4)c(OC)cc(OC)c12 (centres unmarked)	-54.3
CC1(C)CC(=O)c2c(O)c(-c3ccccc3)c(=O)n(-c3ccccc3)c2C1	-6.83
Cn1c(=O)c2c(nc(SCc3cccnc3)n2Cc2ccccc2)n(C)c1=O	-17.6
CCCOc1ccc(OCCCCNC(C)CC)cc1.O=C(O)C(=O)O (centres unmarked)	-18.9
O=C(COc1ccc(Br)cc1)N(Cc1cccs1)C1CCS(=O)(=O)C1 (centres unmarked)	-51.7
COc1ccc(CN(C)Cc2nc(Cc3ccccc3Cl)no2)cc1OC	-10.9
Cl.Oc1cccc(Nc2c3ccccc3nc3ccccc23)c1	-17.6
Cc1cc(Cl)c(S(=O)(=O)N2CCN(c3ccccn3)CC2)cc1OCC(N)=O	17.6
OCCCn1c(CCNc2nc(-c3ccc(Cl)cc3)cs2)nc2cc(C(F)(F)F)ccc21	-0.705
CCOC(=O)C1(CCCc2ccccc2)CCN(C2CCC2)CC1	-74.8
COC(=O)c1scc(C)c1NC(=O)Nc1ccccc1	3.91

Compound	hERG current change (%, negative = inhibition) at 10uM [%]
O=C1CSC(c2cn(-c3ccccc3)nc2-c2cc3ccccc3oc2=O)N1Cc1ccccc1 (centres unmarked)	5.85
CN(C)CCCN(C(=O)c1ccco1)c1nc2ccc(Cl)cc2s1.Cl	-73.4
Cn1cnnc1SCCNS(=O)(=O)c1ccccc1	10.8
Br.C=CCn1c(=N)n(CC(=O)OCC)c2ccccc21	5.36
Cc1cc2cccc(C)c2nc1SCC(=O)NNC(=O)c1ccco1	3.66
Cc1ccc(SCc2nc3ncccn3c2Br)cc1	-68
COc1ccccc1OCC(=O)N/N=C1/C=C(C)CC1	-3.82
CCN1CCN(c2ccc(S(=O)(=O)N3CCCCC3)cc2NC(=O)COc2ccc(Cl)c(C)c2)CC1	-34.5
CC12CC3CC(C)(C1)CC(C(=O)NCc1cccnc1)(C3)C2	-11.6
Cc1ccc2[nH]c(=O)c(C(c3nnnn3C3CCCC3)N(Cc3cccnc3)Cc3ccco3)cc2c1 (centres unmarked)	-5.71
Cc1cc(C)cc(COc2ccc3c(C)c(CC(=O)O)c(=O)oc3c2C)c1	-41.4
CC(C)(C)C(=O)NC(=S)NNC(=O)c1sc2ccccc2c1Cl	5.79
FC(F)(F)c1cnc(N2CCC(=NOCc3ccc(Cl)cc3)CC2)c(Cl)c1	29.6
CCCCn1c(SC(C)C(=O)NCC2CCCO2)nc2cc(C(=O)OC)ccc2c1=O (centres unmarked)	-44.9
COc1ccc(-n2c(/C=C/c3ccc4c(c3)OCO4)nc3ccccc3c2=O)cc1	-55.3
Cl.c1cncc(CNc2ncnc3sc4c(c23)CCC4)c1	-56.2
O=C1CCN(CCc2ccccc2)CCN1[C@H](CSc1ccc(Br)cc1)c1ccccc1	-66.2
COCc1cc(C)nc(SCC(=O)Nc2cccc(C)c2)c1C#N	14.2
CCC1=Nc2cc(C(=O)NCCN3CCCC3)ccc2Sc2ccc(C)cc21	-29
CC(C)C(OC(=O)CN1C(=O)COc2ccccc21)C(=O)NC1CCCCC1 (centres unmarked)	-9.89
CCOc1ccc(N2C(=O)CC(N(O)c3ccccc3)C2=O)cc1 (centres unmarked)	2.96
Cn1c(=O)cc(SCC(=O)NCCCN2CCN(c3ccccc3F)CC2)c2ccccc21	-55.5

Compound	hERG current change (%, negative = inhibition) at 10uM [%]
COc1cc(N/C(N)=N/c2nc(C)cc(C)n2)c(OC)cc1Cl	-56.7
Cc1ccc(S(=O)(=O)N2CCC(N3CCC(C)CC3)CC2)cc1	-29.1
CN(C)C(=S)SCC(=O)Nc1cccc(C(F)(F)F)c1	-54.6
O=C(O)/C(=C\c1cn(-c2ccccc2)nc1-c1cccnc1)NC(=O)c1ccccc1	7.21
O=C1CC(=O)Nc2cc(S(=O)(=O)N3CCN(c4ccc([N+](=O)[O-])cc4)CC3)ccc2N1	-66.8
CC(=O)N1CCc2c(sc(NC(=O)C3CCCN3S(=O)(=O)c3cccs3)c2C(N)=O)C1 (centres unmarked)	-2.88
Cc1c(NS(=O)(=O)c2ccc(C(=O)NCc3ccc(F)cc3)cc2)c(=O)n(-c2ccccc2)n1C	-15
N=c1c(C(=O)NC2CCCC2)cc2c(=O)n3ccccc3nc2n1CCN1CCOCC1	-91.9
COc1cc(CN(C)Cc2nc3cc(C(F)(F)F)ccc3c(=O)[nH]2)ccc1OC(F)F	-66.5
OCCC1CN(Cc2cccc3nccnc23)CCN1Cc1ccc(F)cc1 (centres unmarked)	-30.8
CCOc1cc(/C=C(\C#N)C(=O)NCC2CCCO2)ccc1O (centres unmarked)	-3.03
CCOC(=O)c1cc(C(=O)Nc2sc3c(c2C#N)CCCC3)nn1C	12.4
COc1ccc2[nH]c(O)c(NC(C)=O)c2c1	1.61
CCOC(=O)c1sc(NC(=O)CN2CCN(c3ccc(OC)cc3)CC2)nc1C	-20.6
CC(=O)c1ccc(Nc2cc(C)nc3c(C)cc(C)cc23)cc1	-45.7
Cc1ccccc1S(=O)(=O)Cc1ccc(C(=O)NCCCN2CCC(C)CC2)o1	-36.2
COc1cccc(-c2nn(-c3ccc(C)cc3)cc2C(=O)N2CCN(C3CCS(=O)(=O)C3)CC2)c1 (centres unmarked)	-57
CN1CCN(CCn2c(=S)[nH]c3ccccc3c2=O)CC1	6.07
O=C(C[n+]1cccc2ccccc21)c1ccc([N+](=O)[O-])cc1.[Br-]	-72.4
Cc1ccc(S(=O)(=O)N(C)c2ccc(C(=O)NCCc3ccccc3)cc2)cc1	-6.94
C/C(CC(=O)Nc1ccc2ccccc2c1)=N\NC(=O)c1ccc(O)c(O)c1	-6.73
CC(C)CCOP(N)(=O)Oc1ccccc1 (centres unmarked)	9.05

Compound	hERG current change (%, negative = inhibition) at 10uM [%]
COc1ccc(CN(C(=O)c2ccc(CN3CCOCC3)o2)C(C(=O)NCC2CCCO2)c2ccc(F)cc2)cc1 (centres unmarked)	-4.38
COc1ccc(NC(=O)[C@@H]2CCCN2C(=O)c2cccs2)cc1S(=O)(=O)N1CCCCC1	-6.06
O=C(N/N=C/c1cccnc1)C1CC1(c1ccccc1)c1ccccc1 (centres unmarked)	-55.6
O=C(CCC(=O)N1CCOc2ccc(Cl)cc21)NCCCN1CCN(c2ccccc2F)CC1	-66.5
NC(=O)c1ccsc1NC(=O)CCS(=O)(=O)c1ccccc1	1.27
O=C(COc1ccc2c(c1)OCO2)Nc1cccc(F)c1	19.8
COc1cc2ccccc2cc1C(=O)Nc1cccnc1	-9.84
CN(C)CCCNC(=O)c1ccc(Cl)c(S(=O)(=O)N2CCCCCC2)c1.Cl	-72.4
COc1ccc(/C=C/C=N/NC(=O)COc2ccc(OC)cc2)cc1	1.85
CCOC(=O)C1CCCN(Cc2ccccc2Cl)C1 (centres unmarked)	-3.88
CC(C)CNc1nc(S(=O)(=O)c2ccccc2)c(Cl)s1	-11.5
C[C@H]1CCC(=O)N(CCSc2ccc(Br)cc2)CC1	-23.8
O=C(NC1CC1)c1ccc(CS(=O)(=O)c2c(Cl)cccc2Cl)o1	-5.87
CCN(c1ccc(F)cc1)S(=O)(=O)c1cccc2nsnc12	2.4
O=C1NC(Cc2c[nH]c3ccccc23)C(=O)N1CCOc1ccccc1 (centres unmarked)	-22.7
COc1cc(C(=O)Nc2cc(C)cc(C)c2)c(-n2cnnn2)cc1OC	14.7
O=c1cnc2ccccc2n1Cc1ccc(Br)cc1	0.175
COc1ccc(C2(c3ccc(O)cc3O)CC(c3ccccc3Cl)NC(=S)N2)cc1 (centres unmarked)	-15
Clc1cccc(CNCCc2c[nH]c3ccccc23)c1.O=C(O)C(=O)O	-14
O=C(O)CC(Sc1n[nH]c(=S)s1)C(=O)O (centres unmarked)	18.2
